# Results reported in ChEMBL document CHEMBL2218924, “A broad activity screen in support of a chemogenomic map for kinase signalling research and drug discovery” (Biochem J, 2013).
# Columns and labels:
# [1] = biological target: T1, Serine/threonine-protein kinase 17A (Homo sapiens) (UniProt Q9UEE5); conditions: at 1 µM
# T1 sequence (whole entry): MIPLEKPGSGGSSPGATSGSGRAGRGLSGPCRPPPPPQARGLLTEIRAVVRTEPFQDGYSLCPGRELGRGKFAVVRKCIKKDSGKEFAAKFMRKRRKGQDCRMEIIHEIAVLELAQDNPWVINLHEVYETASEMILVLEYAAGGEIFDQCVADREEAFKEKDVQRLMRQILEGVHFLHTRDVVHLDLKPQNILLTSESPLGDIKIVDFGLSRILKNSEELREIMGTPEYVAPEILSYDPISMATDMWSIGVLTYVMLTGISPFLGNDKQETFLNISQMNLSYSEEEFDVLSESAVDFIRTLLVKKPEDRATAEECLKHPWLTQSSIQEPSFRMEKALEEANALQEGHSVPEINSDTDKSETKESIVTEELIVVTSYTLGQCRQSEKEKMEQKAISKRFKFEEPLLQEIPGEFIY
# [2] = biological target: T1, Serine/threonine-protein kinase 17A (Homo sapiens); conditions: at 10 µM
# [3] = biological target: T2, Ephrin type-A receptor 1 (Homo sapiens) (UniProt P21709); conditions: at 10 µM
# T2 sequence (whole entry): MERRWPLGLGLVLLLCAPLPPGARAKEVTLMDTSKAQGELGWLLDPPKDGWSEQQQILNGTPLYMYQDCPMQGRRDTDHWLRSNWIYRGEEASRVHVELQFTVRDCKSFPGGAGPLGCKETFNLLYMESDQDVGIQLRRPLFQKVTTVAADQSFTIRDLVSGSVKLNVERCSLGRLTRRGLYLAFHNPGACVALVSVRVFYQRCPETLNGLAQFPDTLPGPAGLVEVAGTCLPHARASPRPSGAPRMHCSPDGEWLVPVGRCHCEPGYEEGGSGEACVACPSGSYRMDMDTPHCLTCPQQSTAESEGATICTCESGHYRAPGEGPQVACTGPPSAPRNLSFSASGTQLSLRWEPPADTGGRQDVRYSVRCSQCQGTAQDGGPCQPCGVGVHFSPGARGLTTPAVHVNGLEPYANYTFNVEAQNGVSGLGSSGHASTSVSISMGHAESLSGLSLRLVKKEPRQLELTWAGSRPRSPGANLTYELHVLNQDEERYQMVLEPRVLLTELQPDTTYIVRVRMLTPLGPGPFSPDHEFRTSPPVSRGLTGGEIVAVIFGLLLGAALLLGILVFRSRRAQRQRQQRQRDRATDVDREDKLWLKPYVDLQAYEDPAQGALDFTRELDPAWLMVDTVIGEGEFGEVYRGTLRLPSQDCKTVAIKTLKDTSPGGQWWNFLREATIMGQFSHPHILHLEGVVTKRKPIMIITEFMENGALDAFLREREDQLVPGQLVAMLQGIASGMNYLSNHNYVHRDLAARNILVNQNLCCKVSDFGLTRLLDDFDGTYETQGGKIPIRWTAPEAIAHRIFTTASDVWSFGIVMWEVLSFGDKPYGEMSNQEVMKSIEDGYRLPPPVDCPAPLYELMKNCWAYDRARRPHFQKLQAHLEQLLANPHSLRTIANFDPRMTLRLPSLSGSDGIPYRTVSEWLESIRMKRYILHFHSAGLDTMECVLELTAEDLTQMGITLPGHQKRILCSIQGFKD
# [4] = biological target: T3, Ephrin type-A receptor 3 (Homo sapiens) (UniProt P29320); conditions: at 1 µM
# T3 sequence (whole entry): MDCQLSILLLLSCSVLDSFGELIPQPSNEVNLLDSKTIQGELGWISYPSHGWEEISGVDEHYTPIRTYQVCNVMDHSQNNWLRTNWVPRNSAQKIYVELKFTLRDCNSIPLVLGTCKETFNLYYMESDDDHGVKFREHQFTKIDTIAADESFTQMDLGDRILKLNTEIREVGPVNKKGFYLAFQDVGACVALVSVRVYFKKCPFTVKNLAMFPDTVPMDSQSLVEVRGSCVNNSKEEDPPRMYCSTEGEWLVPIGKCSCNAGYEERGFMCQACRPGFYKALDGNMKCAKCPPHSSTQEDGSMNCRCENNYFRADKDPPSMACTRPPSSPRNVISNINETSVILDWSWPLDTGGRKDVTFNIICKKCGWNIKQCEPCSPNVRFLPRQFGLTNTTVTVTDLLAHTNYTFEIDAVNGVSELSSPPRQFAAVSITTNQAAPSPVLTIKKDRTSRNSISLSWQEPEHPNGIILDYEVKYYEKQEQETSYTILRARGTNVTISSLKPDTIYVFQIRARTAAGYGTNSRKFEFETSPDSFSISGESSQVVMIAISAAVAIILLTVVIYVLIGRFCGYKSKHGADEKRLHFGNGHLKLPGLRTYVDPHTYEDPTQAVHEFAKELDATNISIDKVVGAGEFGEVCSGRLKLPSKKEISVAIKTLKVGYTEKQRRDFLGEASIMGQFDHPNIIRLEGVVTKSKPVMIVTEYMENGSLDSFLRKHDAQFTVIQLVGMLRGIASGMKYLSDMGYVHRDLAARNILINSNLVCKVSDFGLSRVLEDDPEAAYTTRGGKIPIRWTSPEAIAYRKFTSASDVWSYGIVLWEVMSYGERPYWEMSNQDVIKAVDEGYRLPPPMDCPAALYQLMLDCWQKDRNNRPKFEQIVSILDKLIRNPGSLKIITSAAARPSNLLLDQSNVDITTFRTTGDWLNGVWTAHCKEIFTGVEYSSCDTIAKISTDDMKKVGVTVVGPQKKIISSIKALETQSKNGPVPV
# [5] = biological target: Death-associated protein kinase 1 (Homo sapiens) (UniProt P53355); conditions: at 10 µM
# Death-associated protein kinase 1 (Homo sapiens), sequence (P53355 whole entry, looked up, the tested form may be a part): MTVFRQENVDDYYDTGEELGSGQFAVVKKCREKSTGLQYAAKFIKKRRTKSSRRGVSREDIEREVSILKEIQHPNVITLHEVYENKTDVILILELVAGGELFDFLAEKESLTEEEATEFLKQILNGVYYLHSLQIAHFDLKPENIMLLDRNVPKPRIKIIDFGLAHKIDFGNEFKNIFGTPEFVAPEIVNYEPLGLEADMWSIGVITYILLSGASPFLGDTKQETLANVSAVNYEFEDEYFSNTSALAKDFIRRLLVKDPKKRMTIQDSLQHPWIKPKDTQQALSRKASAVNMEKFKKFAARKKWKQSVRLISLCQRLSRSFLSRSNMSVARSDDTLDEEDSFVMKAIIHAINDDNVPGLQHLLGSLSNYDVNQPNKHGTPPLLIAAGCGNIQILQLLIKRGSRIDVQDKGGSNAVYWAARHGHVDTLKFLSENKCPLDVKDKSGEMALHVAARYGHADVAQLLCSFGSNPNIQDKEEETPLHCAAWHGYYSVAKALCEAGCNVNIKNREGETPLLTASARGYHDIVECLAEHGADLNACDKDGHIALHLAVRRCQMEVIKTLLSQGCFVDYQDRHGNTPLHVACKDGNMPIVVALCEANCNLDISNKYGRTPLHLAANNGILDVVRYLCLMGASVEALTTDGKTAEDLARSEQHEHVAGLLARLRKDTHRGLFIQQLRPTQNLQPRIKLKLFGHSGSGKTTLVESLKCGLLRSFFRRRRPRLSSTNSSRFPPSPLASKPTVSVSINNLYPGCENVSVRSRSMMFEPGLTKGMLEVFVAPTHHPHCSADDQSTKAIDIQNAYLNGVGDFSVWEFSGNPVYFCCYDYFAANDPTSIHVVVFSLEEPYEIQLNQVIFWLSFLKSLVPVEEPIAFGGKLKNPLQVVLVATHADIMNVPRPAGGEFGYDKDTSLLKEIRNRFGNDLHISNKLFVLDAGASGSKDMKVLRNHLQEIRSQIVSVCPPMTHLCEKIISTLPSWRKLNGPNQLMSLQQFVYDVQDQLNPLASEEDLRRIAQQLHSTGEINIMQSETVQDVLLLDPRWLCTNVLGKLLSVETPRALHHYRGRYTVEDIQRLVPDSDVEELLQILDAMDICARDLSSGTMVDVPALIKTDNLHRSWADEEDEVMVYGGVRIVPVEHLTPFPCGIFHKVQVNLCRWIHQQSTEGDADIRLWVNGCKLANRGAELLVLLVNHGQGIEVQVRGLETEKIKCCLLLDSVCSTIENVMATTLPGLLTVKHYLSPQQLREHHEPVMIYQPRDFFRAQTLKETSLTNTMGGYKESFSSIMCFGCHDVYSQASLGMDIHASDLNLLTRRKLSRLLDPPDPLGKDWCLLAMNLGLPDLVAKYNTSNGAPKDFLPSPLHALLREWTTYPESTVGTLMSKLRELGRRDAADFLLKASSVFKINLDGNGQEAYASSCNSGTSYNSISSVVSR
# [6] = biological target: T4, Discoidin domain-containing receptor 2 (Homo sapiens) (UniProt Q16832); conditions: at 1 µM
# T4 sequence (whole entry): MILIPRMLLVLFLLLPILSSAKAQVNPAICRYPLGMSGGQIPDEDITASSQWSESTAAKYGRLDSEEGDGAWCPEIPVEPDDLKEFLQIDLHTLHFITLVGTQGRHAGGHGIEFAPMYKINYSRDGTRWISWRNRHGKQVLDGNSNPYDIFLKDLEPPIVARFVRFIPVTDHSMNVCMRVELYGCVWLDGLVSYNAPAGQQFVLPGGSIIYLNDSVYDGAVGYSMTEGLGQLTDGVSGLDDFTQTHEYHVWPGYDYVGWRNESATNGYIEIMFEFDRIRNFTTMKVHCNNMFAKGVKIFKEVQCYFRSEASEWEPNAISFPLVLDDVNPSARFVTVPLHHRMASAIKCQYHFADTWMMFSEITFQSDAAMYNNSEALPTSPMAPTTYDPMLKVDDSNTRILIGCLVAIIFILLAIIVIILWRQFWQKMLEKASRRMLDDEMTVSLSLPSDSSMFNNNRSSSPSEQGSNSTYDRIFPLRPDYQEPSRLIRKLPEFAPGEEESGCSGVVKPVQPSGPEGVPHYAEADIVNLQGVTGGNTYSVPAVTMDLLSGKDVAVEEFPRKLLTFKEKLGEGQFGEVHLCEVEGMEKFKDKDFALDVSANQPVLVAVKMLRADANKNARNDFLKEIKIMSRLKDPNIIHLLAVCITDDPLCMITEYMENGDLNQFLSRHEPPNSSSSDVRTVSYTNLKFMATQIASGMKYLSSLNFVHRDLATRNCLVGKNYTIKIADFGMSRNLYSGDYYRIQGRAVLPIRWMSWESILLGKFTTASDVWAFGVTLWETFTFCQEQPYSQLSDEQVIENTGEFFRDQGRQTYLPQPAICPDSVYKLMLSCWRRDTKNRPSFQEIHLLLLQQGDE
# [7] = biological target: T5, Myotonin-protein kinase (Homo sapiens) (UniProt Q09013); conditions: at 1 µM
# T5 sequence (whole entry): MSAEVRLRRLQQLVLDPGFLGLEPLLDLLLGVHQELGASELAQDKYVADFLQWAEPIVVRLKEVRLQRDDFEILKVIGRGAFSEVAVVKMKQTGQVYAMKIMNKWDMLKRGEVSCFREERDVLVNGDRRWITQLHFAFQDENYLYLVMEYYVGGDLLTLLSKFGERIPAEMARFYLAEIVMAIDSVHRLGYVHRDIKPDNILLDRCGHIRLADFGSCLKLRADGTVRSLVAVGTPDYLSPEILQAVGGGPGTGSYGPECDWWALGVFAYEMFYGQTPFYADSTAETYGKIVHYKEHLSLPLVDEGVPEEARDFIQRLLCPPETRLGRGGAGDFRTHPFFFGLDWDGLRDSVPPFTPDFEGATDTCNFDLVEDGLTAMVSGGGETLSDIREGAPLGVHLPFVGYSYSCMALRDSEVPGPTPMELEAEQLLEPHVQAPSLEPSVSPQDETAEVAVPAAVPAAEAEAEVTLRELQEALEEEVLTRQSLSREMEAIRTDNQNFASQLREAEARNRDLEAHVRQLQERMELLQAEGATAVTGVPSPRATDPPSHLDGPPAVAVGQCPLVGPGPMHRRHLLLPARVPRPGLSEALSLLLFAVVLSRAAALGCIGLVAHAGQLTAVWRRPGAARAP
# [8] = biological target: T5, Myotonin-protein kinase (Homo sapiens); conditions: at 10 µM
# [9] = biological target: Epidermal growth factor receptor (Homo sapiens) (UniProt P00533); conditions: at 1 µM
# Epidermal growth factor receptor (Homo sapiens), sequence (P00533 whole entry): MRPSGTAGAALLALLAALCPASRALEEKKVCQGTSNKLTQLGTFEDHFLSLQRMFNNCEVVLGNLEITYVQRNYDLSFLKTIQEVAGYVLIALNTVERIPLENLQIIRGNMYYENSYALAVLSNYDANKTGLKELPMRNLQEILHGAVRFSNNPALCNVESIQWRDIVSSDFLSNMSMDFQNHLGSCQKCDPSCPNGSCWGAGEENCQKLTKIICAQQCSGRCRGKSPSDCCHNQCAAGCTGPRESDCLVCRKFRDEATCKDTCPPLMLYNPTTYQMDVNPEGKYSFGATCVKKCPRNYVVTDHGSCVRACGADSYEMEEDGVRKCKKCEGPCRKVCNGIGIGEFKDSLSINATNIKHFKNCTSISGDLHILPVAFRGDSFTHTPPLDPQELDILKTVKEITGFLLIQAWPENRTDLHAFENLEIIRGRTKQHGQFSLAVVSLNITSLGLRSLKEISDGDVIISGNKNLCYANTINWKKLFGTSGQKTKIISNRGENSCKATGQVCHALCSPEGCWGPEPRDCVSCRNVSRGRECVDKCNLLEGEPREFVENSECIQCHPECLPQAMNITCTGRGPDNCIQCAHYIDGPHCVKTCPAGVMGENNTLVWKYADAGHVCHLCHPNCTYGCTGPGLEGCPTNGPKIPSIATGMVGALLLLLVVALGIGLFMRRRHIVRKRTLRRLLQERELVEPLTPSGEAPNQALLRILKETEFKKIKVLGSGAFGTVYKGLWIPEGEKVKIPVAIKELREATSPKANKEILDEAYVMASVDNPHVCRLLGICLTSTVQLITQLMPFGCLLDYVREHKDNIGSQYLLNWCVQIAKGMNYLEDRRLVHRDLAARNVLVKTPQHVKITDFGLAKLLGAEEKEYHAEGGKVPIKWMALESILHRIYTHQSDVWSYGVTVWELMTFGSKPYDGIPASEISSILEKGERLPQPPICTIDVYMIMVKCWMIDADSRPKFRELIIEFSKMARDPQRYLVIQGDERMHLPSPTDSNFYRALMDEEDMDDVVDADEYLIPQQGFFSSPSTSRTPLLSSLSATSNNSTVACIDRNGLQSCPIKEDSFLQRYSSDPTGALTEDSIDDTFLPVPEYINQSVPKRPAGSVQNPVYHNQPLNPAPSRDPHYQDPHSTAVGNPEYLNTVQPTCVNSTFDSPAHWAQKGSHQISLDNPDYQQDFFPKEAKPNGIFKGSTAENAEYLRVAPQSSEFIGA
# [10] = biological target: Epidermal growth factor receptor (Homo sapiens) (UniProt P00533); conditions: at 10 µM
# [11] = biological target: T6, Serine/threonine-protein kinase DCLK2 (Homo sapiens) (UniProt Q8N568); conditions: at 1 µM
# T6 sequence (whole entry): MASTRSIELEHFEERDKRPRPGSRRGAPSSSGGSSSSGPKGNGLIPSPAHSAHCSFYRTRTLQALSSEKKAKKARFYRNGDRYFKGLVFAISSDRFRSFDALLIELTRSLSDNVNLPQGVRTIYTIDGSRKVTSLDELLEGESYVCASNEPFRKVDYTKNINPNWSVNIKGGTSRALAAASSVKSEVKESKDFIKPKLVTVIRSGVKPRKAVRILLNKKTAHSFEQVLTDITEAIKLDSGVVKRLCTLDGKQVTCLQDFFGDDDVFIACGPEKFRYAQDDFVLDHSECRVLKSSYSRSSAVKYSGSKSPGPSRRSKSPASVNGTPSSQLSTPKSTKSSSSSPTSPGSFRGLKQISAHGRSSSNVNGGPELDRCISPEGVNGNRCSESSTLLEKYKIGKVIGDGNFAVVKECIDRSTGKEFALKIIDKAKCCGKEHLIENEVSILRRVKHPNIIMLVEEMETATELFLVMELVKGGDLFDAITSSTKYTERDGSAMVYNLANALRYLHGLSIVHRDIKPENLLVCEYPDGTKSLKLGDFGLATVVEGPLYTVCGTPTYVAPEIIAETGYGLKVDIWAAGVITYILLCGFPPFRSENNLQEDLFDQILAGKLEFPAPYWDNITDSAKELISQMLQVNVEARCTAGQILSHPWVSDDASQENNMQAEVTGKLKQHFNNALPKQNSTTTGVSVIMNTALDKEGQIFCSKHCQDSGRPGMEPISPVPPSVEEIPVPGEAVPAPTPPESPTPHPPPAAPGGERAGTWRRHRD
# [12] = biological target: T6, Serine/threonine-protein kinase DCLK2 (Homo sapiens); conditions: at 10 µM
# [13] = biological target: T2, Ephrin type-A receptor 1 (Homo sapiens); conditions: at 1 µM
# [14] = biological target: Ephrin type-A receptor 2 (Homo sapiens) (UniProt P29317); conditions: at 1 µM
# Ephrin type-A receptor 2 (Homo sapiens), sequence (P29317 whole entry): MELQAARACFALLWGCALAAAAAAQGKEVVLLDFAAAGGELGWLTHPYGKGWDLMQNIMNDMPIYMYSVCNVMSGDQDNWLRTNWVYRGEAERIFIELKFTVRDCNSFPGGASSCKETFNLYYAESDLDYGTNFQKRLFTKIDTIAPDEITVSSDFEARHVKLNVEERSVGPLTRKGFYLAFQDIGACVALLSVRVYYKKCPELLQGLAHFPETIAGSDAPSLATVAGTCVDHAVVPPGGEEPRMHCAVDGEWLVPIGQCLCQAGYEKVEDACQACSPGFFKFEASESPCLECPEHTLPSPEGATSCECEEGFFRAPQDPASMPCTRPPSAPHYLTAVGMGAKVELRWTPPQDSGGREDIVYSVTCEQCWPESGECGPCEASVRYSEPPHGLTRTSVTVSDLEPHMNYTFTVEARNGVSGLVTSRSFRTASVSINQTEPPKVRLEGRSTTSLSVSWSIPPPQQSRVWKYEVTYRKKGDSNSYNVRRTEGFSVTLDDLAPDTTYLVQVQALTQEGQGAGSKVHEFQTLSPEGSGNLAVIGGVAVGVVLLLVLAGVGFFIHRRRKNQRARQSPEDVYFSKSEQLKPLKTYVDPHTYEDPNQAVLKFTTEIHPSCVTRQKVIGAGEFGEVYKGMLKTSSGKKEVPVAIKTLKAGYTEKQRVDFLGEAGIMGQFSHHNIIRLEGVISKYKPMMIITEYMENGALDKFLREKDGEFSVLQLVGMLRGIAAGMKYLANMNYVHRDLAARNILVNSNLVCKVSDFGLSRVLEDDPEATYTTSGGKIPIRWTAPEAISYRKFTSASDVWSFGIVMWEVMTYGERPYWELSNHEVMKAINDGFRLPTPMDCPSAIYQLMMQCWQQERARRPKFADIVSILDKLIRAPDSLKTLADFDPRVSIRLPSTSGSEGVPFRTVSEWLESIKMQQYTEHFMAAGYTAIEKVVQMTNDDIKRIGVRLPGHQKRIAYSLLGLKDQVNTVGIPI
# [15] = biological target: Ephrin type-A receptor 2 (Homo sapiens) (UniProt P29317); conditions: at 10 µM
# [16] = biological target: Death-associated protein kinase 2 (Homo sapiens) (UniProt Q9UIK4); conditions: at 1 µM
# Death-associated protein kinase 2 (Homo sapiens), sequence (Q9UIK4 whole entry, looked up, the tested form may be a part): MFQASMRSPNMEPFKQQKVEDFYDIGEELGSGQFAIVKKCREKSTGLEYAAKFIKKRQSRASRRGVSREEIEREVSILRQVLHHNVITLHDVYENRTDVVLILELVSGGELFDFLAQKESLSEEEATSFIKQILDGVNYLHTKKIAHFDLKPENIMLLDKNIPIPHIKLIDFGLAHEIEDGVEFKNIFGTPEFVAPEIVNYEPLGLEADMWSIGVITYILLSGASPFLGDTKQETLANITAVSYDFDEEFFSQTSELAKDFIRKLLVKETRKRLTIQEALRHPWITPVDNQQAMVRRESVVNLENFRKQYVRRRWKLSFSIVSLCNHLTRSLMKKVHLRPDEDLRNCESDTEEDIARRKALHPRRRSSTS
# [17] = biological target: Death-associated protein kinase 2 (Homo sapiens) (UniProt Q9UIK4); conditions: at 10 µM
# [18] = biological target: T4, Discoidin domain-containing receptor 2 (Homo sapiens); conditions: at 10 µM
# [19] = biological target: T7, Dual specificity tyrosine-phosphorylation-regulated kinase 2 (Homo sapiens) (UniProt Q92630); conditions: at 1 µM
# T7 sequence (whole entry): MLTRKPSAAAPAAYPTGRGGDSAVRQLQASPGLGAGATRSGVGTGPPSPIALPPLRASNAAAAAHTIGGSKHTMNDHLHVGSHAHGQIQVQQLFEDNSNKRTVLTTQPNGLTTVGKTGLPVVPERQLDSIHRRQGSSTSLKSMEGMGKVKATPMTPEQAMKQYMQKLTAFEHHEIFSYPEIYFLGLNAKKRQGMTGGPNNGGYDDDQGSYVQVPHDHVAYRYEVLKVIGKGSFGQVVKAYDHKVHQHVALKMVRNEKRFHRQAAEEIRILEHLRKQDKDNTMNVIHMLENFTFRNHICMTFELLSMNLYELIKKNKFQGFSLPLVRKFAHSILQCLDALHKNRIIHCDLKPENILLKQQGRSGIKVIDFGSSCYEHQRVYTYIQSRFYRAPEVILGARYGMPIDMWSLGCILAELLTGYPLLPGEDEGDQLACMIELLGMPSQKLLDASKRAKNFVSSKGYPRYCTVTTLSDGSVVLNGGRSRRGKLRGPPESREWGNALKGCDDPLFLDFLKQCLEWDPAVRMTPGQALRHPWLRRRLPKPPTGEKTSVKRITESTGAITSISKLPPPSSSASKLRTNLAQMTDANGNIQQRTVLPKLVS
# [20] = biological target: T7, Dual specificity tyrosine-phosphorylation-regulated kinase 2 (Homo sapiens); conditions: at 10 µM
structure (smiles),measurement,setting,value
Cc1cc(C)c(/C=C2\C(=O)Nc3ccccc32)[nH]1,residual activity,[1],26%
same,residual activity,[2],3%
same,residual activity,[3],103%
same,residual activity,[4],101%
COc1ccc(COc2ccc(Cc3cnc(N)nc3N)cc2OC)cc1,residual activity,[5],82%
same,residual activity,[6],112%
same,residual activity,[7],115%
same,residual activity,[8],139%
same,residual activity,[1],112%
same,residual activity,[2],112%
same,residual activity,[9],112%
same,residual activity,[10],114%
same,residual activity,[3],77%
same,residual activity,[4],108%
NCCNc1ncc(C(N)=O)c(Nc2cccc(C(F)(F)F)c2)n1,residual activity,[11],73%
same,residual activity,[12],66%
same,residual activity,[2],60%
same,residual activity,[13],81%
same,residual activity,[3],45%
same,residual activity,[14],103%
same,residual activity,[15],76%
CCCCc1c(-c2ccc(O)cc2)[nH]c2nccnc12,residual activity,[16],89%
same,residual activity,[17],96%
same,residual activity,[6],71%
same,residual activity,[18],36%
same,residual activity,[1],77%
same,residual activity,[2],44%
same,residual activity,[19],85%
same,residual activity,[20],34%
same,residual activity,[13],29%
same,residual activity,[3],47%
same,residual activity,[14],82%
same,residual activity,[15],60%
same,residual activity,[4],72%
O=C1Nc2ccccc2/C1=C\c1c(Cl)[nH]c2ccccc12,residual activity,[5],83%
same,residual activity,[7],119%
same,residual activity,[1],83%
same,residual activity,[2],85%
same,residual activity,[13],87%
same,residual activity,[3],72%
